{
  "source": "PubChem BioAssay (Tox21)",
  "note": "The source made the active and inactive calls. The call rests on the fitted dose curve. On the % scale 0 is the no-effect control and ±100 the full control effect; potency means the concentration at half of the fitted maximal effect.",
  "data": [
    {"biological_target": "Muscarinic acetylcholine receptor M1 (Homo sapiens) (UniProt P11229)", "sequence (P11229 whole entry, looked up)": "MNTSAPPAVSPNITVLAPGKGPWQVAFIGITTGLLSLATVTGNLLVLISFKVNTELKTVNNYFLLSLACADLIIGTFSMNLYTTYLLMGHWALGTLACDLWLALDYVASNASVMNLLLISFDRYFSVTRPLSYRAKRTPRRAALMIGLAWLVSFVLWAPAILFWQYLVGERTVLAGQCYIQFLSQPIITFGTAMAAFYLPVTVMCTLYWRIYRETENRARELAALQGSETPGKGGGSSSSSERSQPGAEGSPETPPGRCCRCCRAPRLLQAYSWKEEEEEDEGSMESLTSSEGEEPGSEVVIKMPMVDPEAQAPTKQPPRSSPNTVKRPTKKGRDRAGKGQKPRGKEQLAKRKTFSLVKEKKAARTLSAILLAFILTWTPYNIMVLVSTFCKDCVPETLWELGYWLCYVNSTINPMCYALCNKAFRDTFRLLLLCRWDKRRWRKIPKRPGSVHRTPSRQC", "assay": "Cholinergic receptor muscarinic 1 (CHRM1) small molecule agonists, cell-based qHTS assay (AID 1963589); further: nearly all actives have a fitted effect of over 35% in size", "settings": "CHRM1-CHO cells, agonist mode, calcium flux fluorescence; series mostly up to 76.8 µM; activation: at the top concentration", "source_text": "National Center for Advancing Translational Sciences [NCATS]\nDivision of Preclinical Innovation [DPI]\nU.S. Environmental Protection Agency [EPA]\nNational Institutes of Environmental Health Sciences [NIEHS]\nNational Toxicology Program [NTP]\nU.S. Food and Drug Administration [FDA]\nThe CHRM1 is a muscarinic receptor. This receptor plays a crucial role in learning and memory processes and has long been identified as a promising therapeutic target for the improvement of cognitive decline in Alzheimer's disease (AD). The CHRM1-CHO cell line stably expressing human muscarinic acetylcholine receptor M1 (CHRM1) can be used for screening agonists and antagonists of interactions between CHRM1 and its ligands. The CHRM1-CHO Calcium Flux Assay is a homogeneous fluorescence-based assay for detecting the intracellular calcium level using FDSS kinetic plate reader system.\nCHRM1-CHO cells were dispensed at 1000 cells/3uL/well in 1536-well black-clear bottom plates using a Multidrop Dispenser. After the assay plates were incubated at a 37 C/5% CO2 incubator for 18 h, 3 uL of Dye Loading Buffer was transferred to the assay plate by a Flying Reagent Dispenser. The assay plates were incubated at 37 C for 1h. For agonist mode, 23 nL of compounds dissolved in DMSO, positive controls or DMSO only was transferred to the assay plate by a pin tool. […] Each test compound was measured at 15 concentrations in three independent runs.", "values": [
      {"smiles": "CC(Cl)(Cl)[N+](=O)[O-]", "activation": "0.207% (inactive)"},
      {"smiles": "COP(N)(=S)Oc1ccccc1C(=O)OC(C)C", "note": "(stereo not given)", "activation": "-0.0432% (inactive)"},
      {"smiles": "CC(=O)[O-].CC(=O)[O-].O.O.O.[Pb+2]", "activation": "-0.772% (inactive)"},
      {"smiles": "C=CCC1=C(C)C(OC(=O)C2C(C=C(C)C)C2(C)C)CC1=O", "note": "(stereo not given)", "activation": "2.16% (inactive)"},
      {"smiles": "Cc1ncc(C[n+]2csc(CCO)c2C)c(N)n1", "activation": "-0.765% (inactive)"},
      {"smiles": "CC1N=C(N)OC1c1ccccc1", "note": "(stereo not given)", "activation": "0.965% (inactive)"},
      {"smiles": "Oc1ccc(C2(c3ccc(O)cc3)c3ccccc3-c3ccccc32)cc1", "activation": "2.61% (inactive)"},
      {"smiles": "C[C@H]1CCC[C@H](O)CCCCCc2cc(O)cc(O)c2C(=O)O1", "activation": "11.6% (inactive)"},
      {"smiles": "O=S(=O)(O)C(F)(F)C(F)(F)C(F)(F)C(F)(F)F", "activation": "13.3% (inactive)"},
      {"smiles": "CC#C[C@]1(O)CC[C@H]2[C@@H]3C[C@H](C)C4=CC(=O)CC[C@]4(C)[C@H]3CC[C@@]21C", "activation": "-0.174% [at 35.3 µM] (inactive)"},
      {"smiles": "CC(=O)Nc1cc([As](=O)(O)O)ccc1O", "activation": "-0.0571% [at 35.3 µM] (inactive)"},
      {"smiles": "O=[N+]([O-])c1c(Cl)c(Cl)cc(Cl)c1Cl", "Potency": "3.47 µM (active)"},
      {"smiles": "CC1(C)[C@H](/C=C2\\CCSC2=O)[C@@H]1C(=O)OCc1coc(Cc2ccccc2)c1", "activation": "16.1% (inactive)"},
      {"smiles": "S=C=NCc1ccccc1", "activation": "-0.886% (inactive)"},
      {"smiles": "CSCCCN=C=S", "activation": "-0.582% (inactive)"},
      {"smiles": "O=C(NC(=O)c1c(F)cccc1F)Nc1ccc(OC(F)(F)C(F)OC(F)(F)F)c(Cl)c1", "note": "(stereo not given)", "activation": "13.2% [at 35.3 µM] (inactive)"},
      {"smiles": "C=C(C)C(=O)[O][Sn]([CH2]CCC)([CH2]CCC)[CH2]CCC", "Potency": "9.77 µM (active)"},
      {"smiles": "CCC[CH2][Sn]([CH2]CCC)([CH2]CCC)[CH2]CCC", "activation": "5.78% (inactive)"},
      {"smiles": "CC(=O)O.CC(=O)O.CC(=O)O.CC(=O)O.CC(=O)O.CC(=O)O.CC(=O)O.O.O.[Cr].[Cr].[Cr]", "activation": "-0.181% (inactive)"},
      {"smiles": "FC(F)OC(F)(F)C(F)Cl", "note": "(stereo not given)", "activation": "0.0877% (inactive)"},
      {"smiles": "ClSC(Cl)(Cl)Cl", "activation": "3.82% (inactive)"},
      {"smiles": "BrCCCCCCBr", "activation": "0.347% (inactive)"},
      {"smiles": "C[N+]1(C)[C@@H]2CC[C@H]1CC(OC(=O)C(CO)c1ccccc1)C2", "note": "(stereo not given in full)", "activation": "-0.0372% [at 35.3 µM] (inactive)"},
      {"smiles": "Cc1ccc2ccccc2c1C", "Potency": "inactive"},
      {"smiles": "CC(CC(C#N)(c1ccccc1)c1ccccc1)N(C)C", "note": "(stereo not given)", "activation": "-0.217% (inactive)"},
      {"smiles": "[O-][Cl+3]([O-])([O-])O", "activation": "0.0128% (inactive)"},
      {"smiles": "CC(Cc1ccccc1)NCc1ccccc1Cl", "note": "(stereo not given)", "activation": "0.036% [at 35.3 µM] (inactive)"},
      {"smiles": "CSc1ccc(C(=O)C(C)(C)N2CCOCC2)cc1", "activation": "-0.0466% (inactive)"},
      {"smiles": "CC(C)CC#N", "activation": "0.102% (inactive)"},
      {"smiles": "C=CCC1(C(C)CC)C(=O)NC(=O)NC1=O", "note": "(stereo not given)", "activation": "-0.0503% [at 35.3 µM] (inactive)"},
      {"smiles": "CN1CCC(O)(c2ccc(F)cc2)C(C(=O)c2ccc(F)cc2)C1", "note": "(stereo not given)", "activation": "-0.919% [at 35.3 µM] (inactive)"},
      {"smiles": "Cn1sc(Cl)cc1=O", "activation": "3.31% (inactive)"},
      {"smiles": "CCCCOC(C)=O", "activation": "0.592% (inactive)"},
      {"smiles": "O=C(NC(O)C(Cl)(Cl)Cl)NC(O)C(Cl)(Cl)Cl", "note": "(stereo not given)", "activation": "-0.286% [at 35.3 µM] (inactive)"},
      {"smiles": "CCCCC(O)(Cn1cncn1)c1ccc(Cl)cc1Cl", "note": "(stereo not given)", "activation": "3.91% (inactive)"},
      {"smiles": "CN1CCN(C(=O)O[C@H]2c3nccnc3C(=O)N2c2ccc(Cl)cn2)CC1", "activation": "-0.29% [at 35.3 µM] (inactive)"},
      {"smiles": "COC(C)(C)CCC[C@H](C)C/C=C/C(C)=C/C(=O)OC(C)C", "activation": "2.71% (inactive)"},
      {"smiles": "c1cc[n+]2c(c1)-c1cccc[n+]1CC2", "activation": "-1.22% [at 35.3 µM] (inactive)"},
      {"smiles": "OCCCBr", "activation": "1.74% (inactive)"},
      {"smiles": "Oc1ccc(Cl)c(Cl)c1Cl", "activation": "1.37% (inactive)"}
    ]}
  ]
}
